In PubChem BioAssay (NCATS):
Values joined by “and” are separate entries in the source; they are usually repeats but may differ in a detail not shown here. Equal entries are not always repeated. Values without a mark were called inactive. Results filed as inconclusive are left out. Where a call stands in place of a potency, no number is given. Active and inactive are the calls of the source. Calls come from the whole dose curve; as a rule, active = well fitted curve in the direction sought with a large enough effect; inconclusive = small, poorly fitted or top-dose-only effect, or another doubt; inactive = no such curve, though single readings can be large; an effect the other way counts as inactive or inconclusive.

Experiments:
[1] = target: Cytochrome P450 2C9 (Homo sapiens) (UniProt P11712); assay: qHTS Assay for Inhibitors and Substrates of Cytochrome P450 2C9 (AID 883); note: nearly all actives have a fitted effect of over 60% in size; note: potency is the fitted concentration of half-maximal effect
Chain of Cytochrome P450 2C9 (Homo sapiens) (P11712 whole entry, looked up): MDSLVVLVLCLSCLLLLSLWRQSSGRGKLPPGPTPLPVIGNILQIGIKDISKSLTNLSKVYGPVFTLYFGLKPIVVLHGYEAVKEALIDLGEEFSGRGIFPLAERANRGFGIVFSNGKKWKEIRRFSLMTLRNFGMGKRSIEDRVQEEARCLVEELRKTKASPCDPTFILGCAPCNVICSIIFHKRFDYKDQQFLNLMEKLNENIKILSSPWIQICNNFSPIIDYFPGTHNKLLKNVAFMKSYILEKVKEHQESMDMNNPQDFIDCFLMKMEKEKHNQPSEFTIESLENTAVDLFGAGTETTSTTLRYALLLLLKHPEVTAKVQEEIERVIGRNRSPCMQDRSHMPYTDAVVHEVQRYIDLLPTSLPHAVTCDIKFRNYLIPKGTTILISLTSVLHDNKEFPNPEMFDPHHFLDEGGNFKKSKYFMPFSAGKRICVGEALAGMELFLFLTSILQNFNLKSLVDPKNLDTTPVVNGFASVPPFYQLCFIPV
Procedure, shortened: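 10nM CYP2C9 + 100uM Luciferin-H (=KM), 25mM KPO4; cpd 10 min 37C; NADPH regen, 60 min 37C; stop/detect with P450 Glo-Buffer 20 min; luminescence. Norm. to 57uM sulphaphenazole as full inhibition.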

[2] = target: Cytochrome P450 3A4 (Homo sapiens) (UniProt P08684); assay: qHTS Assay for Inhibitors and Substrates of Cytochrome P450 3A4 (AID 884); note: nearly all actives have a fitted effect of over 50% in size; note: potency is the fitted concentration of half-maximal effect; for activity change, negative = inhibition: series mostly up to about 57 µM
Chain of Cytochrome P450 3A4 (Homo sapiens) (P08684 whole entry, looked up): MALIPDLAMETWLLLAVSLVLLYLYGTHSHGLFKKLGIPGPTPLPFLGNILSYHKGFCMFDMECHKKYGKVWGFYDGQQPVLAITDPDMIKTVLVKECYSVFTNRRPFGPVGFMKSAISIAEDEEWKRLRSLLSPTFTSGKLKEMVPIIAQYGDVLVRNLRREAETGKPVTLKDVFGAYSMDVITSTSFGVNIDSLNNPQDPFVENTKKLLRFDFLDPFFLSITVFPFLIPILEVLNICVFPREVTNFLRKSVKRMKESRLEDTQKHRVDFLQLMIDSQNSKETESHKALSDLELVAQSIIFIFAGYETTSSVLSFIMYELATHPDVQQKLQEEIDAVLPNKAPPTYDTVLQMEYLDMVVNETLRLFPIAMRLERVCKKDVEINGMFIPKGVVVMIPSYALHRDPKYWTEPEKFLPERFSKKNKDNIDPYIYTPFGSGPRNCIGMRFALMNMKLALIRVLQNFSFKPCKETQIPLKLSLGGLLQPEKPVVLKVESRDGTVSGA
Procedure, shortened: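 20 nM human CYP3A4 with 25 uM Luciferin-PPXE (at KM) in 200 mM KPO4, preincubated 10 min with compound; NADPH regeneration started a 60 min RT reaction. Luciferin detected by luminescence, normalized to 57 uM ketoconazole as full inhibition.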

[3] = target: Cytochrome P450 3A4 (Homo sapiens) (UniProt P08684); assay: qHTS Assay for Activators of Cytochrome P450 3A4 (AID 885); note: nearly all actives have a fitted effect of over 65% in size
Procedure, shortened: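 Quantitative HTS format: compounds preincubated with 20nM human CYP3A4 and Luciferin-PPXE substrate at KM, reaction started by NADPH regeneration, stopped after 60 min, luciferase luminescence read 20 min later.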

[4] = target: Cytochrome P450 2D6 (Homo sapiens) (UniProt P10635); assay: qHTS Assay for Inhibitors and Substrates of Cytochrome P450 2D6 (AID 891);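 note: luciferin methyl ether substrate demethylated by CYP2D6 with NADPH regeneration; nearly all actives have a fitted effect of over 60% in size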
Chain of Cytochrome P450 2D6 (Homo sapiens) (P10635 whole entry, looked up): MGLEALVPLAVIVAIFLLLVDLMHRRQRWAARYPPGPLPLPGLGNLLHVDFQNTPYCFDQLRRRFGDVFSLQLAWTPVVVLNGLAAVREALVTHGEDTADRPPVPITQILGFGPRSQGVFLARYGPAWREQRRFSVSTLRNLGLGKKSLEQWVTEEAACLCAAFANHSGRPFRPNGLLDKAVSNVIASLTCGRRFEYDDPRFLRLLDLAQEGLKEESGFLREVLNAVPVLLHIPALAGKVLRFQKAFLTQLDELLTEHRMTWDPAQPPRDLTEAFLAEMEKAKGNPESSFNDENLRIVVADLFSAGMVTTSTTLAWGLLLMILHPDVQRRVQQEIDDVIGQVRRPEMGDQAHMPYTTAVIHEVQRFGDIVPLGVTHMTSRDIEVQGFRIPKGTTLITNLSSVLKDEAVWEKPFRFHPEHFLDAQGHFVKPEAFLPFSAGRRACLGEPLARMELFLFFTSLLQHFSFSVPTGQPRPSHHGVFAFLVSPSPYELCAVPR
Procedure, shortened: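 Human CYP2D6 (5 nM) with 30 uM Luciferin-ME EGE (at Km) in 100 mM KPO4, compound preincubated 10 min, then NADPH regeneration system for 60 min at room temperature. Luciferin read by luminescence; normalized to 1.43 uM quinidine.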

[5] = target: Cytochrome P450 2C19 (Homo sapiens) (UniProt P33261); assay: qHTS Assay for Inhibitors and Substrates of Cytochrome P450 2C19 (AID 899); note: nearly all actives have a fitted effect of over 60% in size; note: potency is the fitted concentration of half-maximal effect
Chain of Cytochrome P450 2C19 (Homo sapiens) (P33261 whole entry, looked up): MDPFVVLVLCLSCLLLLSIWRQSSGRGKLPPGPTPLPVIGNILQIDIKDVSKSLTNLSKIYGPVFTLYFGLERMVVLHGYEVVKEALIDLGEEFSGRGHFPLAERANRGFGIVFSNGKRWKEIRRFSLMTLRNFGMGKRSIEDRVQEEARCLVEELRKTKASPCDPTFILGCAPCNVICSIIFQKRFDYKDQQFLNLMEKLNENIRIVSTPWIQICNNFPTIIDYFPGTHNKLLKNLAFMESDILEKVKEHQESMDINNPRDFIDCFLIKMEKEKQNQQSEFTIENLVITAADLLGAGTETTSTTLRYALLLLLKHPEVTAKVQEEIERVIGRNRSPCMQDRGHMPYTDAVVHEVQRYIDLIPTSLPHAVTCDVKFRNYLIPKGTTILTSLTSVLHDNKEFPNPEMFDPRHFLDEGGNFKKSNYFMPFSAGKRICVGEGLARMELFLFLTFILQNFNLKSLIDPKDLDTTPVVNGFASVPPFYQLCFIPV
Procedure, shortened: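 Luminescent read-out of luciferin formed from Luciferin-H EGE (10uM, equal to KM). Enzyme 5nM in 50mM KPO4; compound added, 10 min at 37C, then NADPH regenerating system for 60 min at 37C. Full inhibition defined by 57uM ketoconazole.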

**Q.** Which Potency [1] does the source give for `COc1ccc(OC2C(O)COC2/C=C/C#Cc2ccc(F)cc2F)cc1` (configuration not stated) here?
**A.** The Potency was 2.51 µM (active).

**Q.** What about the Potency [2] of the same molecule?
**A.** The Potency was 3.98 µM (active) and 3.16 µM (active).

**Q.** And the activity change, positive = activation [3]?
**A.** The activity change, positive = activation was -91.9% [at 11.4 µM] and -66.3% [at 11.4 µM].

**Q.** What about the Potency [4] of the same molecule?
**A.** The Potency was “inactive”.

**Q.** What about the Potency [5] of the same molecule?
**A.** The Potency was “inactive”.

**Q.** Which results are given for `COc1ccc(OCC2Cc3c(-c4ccccc4)nc4c(c3CO2)CN(CCOc2ccccc2)CC4)cc1` (configuration not stated)?
**A.** Potency [1]: inactive; Potency [2]: 3.98 µM (active); activity change, positive = activation [3]: -83.6% [at 11.4 µM]; Potency [4]: inactive

**Q.** With `CCCCC#CC1C=CC(OC(C)=O)C(COC(C)=O)O1` (configuration not stated) as the molecule, how does the Potency [1] read?
**A.** The Potency was “inactive”.

**Q.** And the Potency [2]?
**A.** Its Potency is 2.51 µM (active).

**Q.** What about the activity change, positive = activation [3] of the same molecule?
**A.** The activity change, positive = activation was -63.9% [at 11.4 µM].

**Q.** And the Potency [4]?
**A.** Its Potency is “inactive”.

**Q.** Which results are given for `C=CCC(O)CC1C2C(CC(O)CC=C)C3C1C3C2OC(C)(C)C` (configuration not stated)?
**A.** Potency [1]: inactive; Potency [2]: 1.58 µM (active); activity change, positive = activation [3]: -98.2% [at 11.4 µM]; Potency [4]: inactive; Potency [5]: 794 nM (active)

**Q.** With `COC(=O)C1=C(C)N(Cc2ccccc2)[C@]23O[C@](C(=O)OC)(C(=O)N2C1c1ccccc1)C(c1ccccc1)C3C(=O)c1ccccc1` (some centres not stated) as the molecule, how does the Potency [1] read?
**A.** Its Potency is “inactive”.

**Q.** And the activity change, negative = inhibition [2]?
**A.** Its activity change, negative = inhibition is -26.7% [at 11.4 µM].

**Q.** What about the activity change, positive = activation [3] of the same molecule?
**A.** Its activity change, positive = activation is -32.3% [at 11.4 µM].

**Q.** And the Potency [4]?
**A.** Its Potency is “inactive”.

**Q.** And the Potency [5]?
**A.** Its Potency is “inactive”.

**Q.** With `CC(C)(C)c1ccc(OC2C=CC(C#Cc3ccccc3)OC2CO)cc1` (configuration not stated) as the molecule, how does the Potency [1] read?
**A.** Its Potency is “inactive”.

**Q.** What about the Potency [2] of the same molecule?
**A.** Its Potency is 3.16 µM (active).

**Q.** And the activity change, positive = activation [3]?
**A.** The activity change, positive = activation was -73.2% [at 11.4 µM].

**Q.** And the Potency [4]?
**A.** The Potency was “inactive”.

**Q.** What about the Potency [5] of the same molecule?
**A.** The Potency was “inactive”.

**Q.** For `C=CCOC(=O)C(C(C)=O)C(NC(=O)OC)c1ccc(F)cc1` (configuration not stated), which Potency [1] is on record?
**A.** Its Potency is “inactive”.

**Q.** And the Potency [2]?
**A.** The Potency was 3.16 µM (active).

**Q.** And the activity change, positive = activation [3]?
**A.** Its activity change, positive = activation is -78% [at 11.4 µM].

**Q.** What about the Potency [4] of the same molecule?
**A.** Its Potency is “inactive”.
